# Results from the supplement of paper PMC9694430.
# Structures can show the parent of a compound that is named as a salt.
# Tested on: LOC_OS01G67340-cb003
# Experiment: thermal shift delta Tm vs DMSO control; higher = stronger stabilization (binding)
# Settings: 12.5 µM; protein concentration 2 µM
# Outline: (§1)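 Heating from 25°C to 95°C at 0.05°C/s, fluorescence was recorded for 19.5 μl wells of 2 μM E. coli-expressed, purified rice kinase domain in 100 mM potassium phosphate pH 7.5, 150 mM NaCl, 10% glycerol and 5 × SYPRO Orange with compound in DMSO. Boltzmann fits gave melting temperatures for this differential scanning fluorimetry assay. The shift reported is the mean of three replicates against the DMSO-only protein.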
# 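Note: purified Escherichia coli-expressed rice kinase domain construct.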
row,SMILES,thermal shift delta Tm
1,Cc1cnc(Nc2ccc(OCCN3CCCC3)cc2)nc1Nc1cccc(S(=O)(=O)NC(C)(C)C)c1,0.84 °C
2,CN1CCN(CCOc2cc(OC3CCOCC3)c3c(Nc4c(Cl)ccc5c4OCO5)ncnc3c2)CC1 [Saracatinib (AZD0530)],0.29 °C
3,Cn1cc(-c2ccc(F)c(C(F)(F)F)c2)nc1C1CCN(c2ncnc3[nH]ncc23)CC1,0.07 °C
4,O=C(O)c1ccc2c(c1)nc(Nc1cccc(Cl)c1)c1ccncc12 [Silmitasertib (CX-4945)],0.58 °C
5,Cn1c(=O)c(F)c(Nc2ccc(I)cc2F)c2c(=O)n(C[C@@H](O)CO)cnc21,0.29 °C
6,O=C(NC[C@H](O)CO)c1ccncc1Nc1ccc(I)cc1F,-0.19 °C
7,COc1c(C)c(C(=O)c2ccc(N)c(C(=O)O)c2)n2ccccc12,-0.08 °C
8,COc1cc(N2CCC(N)CC2)ccc1Nc1ncc(Cl)c(-c2c[nH]c3ccccc23)n1,0.6 °C
9,C=CC(=O)Nc1ccc2ncnc(Nc3ccc(OCc4cccc(F)c4)c(Cl)c3)c2c1,4.19 °C
10,CCS(=O)(=O)N1CCN(c2ccc(Nc3ncc(C(N)=O)c(NC4CC4)n3)cc2)CC1,3.04 °C
11,O=C1c2ccc(Nc3ccc(F)cc3F)cc2CCc2ccc(OC[C@H](O)CO)cc21 [Skepinone-L],0.84 °C
12,CCN1C(=O)CNc2ncc(-c3ccc(-c4nc[nH]n4)nc3C)nc21,-0.28 °C
13,Cc1ccc(CNc2ncnc3ccc(-c4ccc(CO)o4)cc23)o1,-0.04 °C
14,CCc1cncnc1N1CCN(Cc2nc3ccc(C(F)(F)F)cc3[nH]2)CC1,-0.58 °C
15,Cc1cc(CN2CCN(c3c(Br)cnc4nc(-c5ccc(N6CCN(C)CC6)cc5)[nH]c34)CC2)no1,1.36 °C
16,Cc1nc(-c2cn3c(n2)-c2ccc(-c4cnn(C(C)(C)C(N)=O)c4)cc2OCC3)n(C(C)C)n1 [Taselisib (GDC 0032)],0.07 °C
17,Cc1ccc(NC(=O)c2ccc(CN3CCN(C)CC3)cc2)cc1Nc1nccc(-c2cccnc2)n1 [Imatinib Mesylate (STI571)],-0.58 °C
18,O=c1cc(N2CCOCC2)oc2c(-c3ccccc3)cccc12,-0.28 °C
19,Nc1ncccc1-c1nc2ccc(-c3ccccc3)nc2n1-c1ccc(C2(N)CCC2)cc1 [Miransertib (ARQ 092) HCl],0.08 °C

row,SMILES,thermal shift delta Tm
1,CNS(=O)(=O)C[C@H]1CC[C@H](N(C)c2[nH]cnc3nccc2-3)CC1 [Oclacitinib],2.18 °C
2,N#Cc1ccc2[nH]c(O)c(-c3ccc(CN4CCOCC4)cn3)c2c1,-0.02 °C
3,C[C@]1(O)C[C@@H](c2nc(-c3ccc4ccc(-c5ccccc5)nc4c3)c3c(N)nccn32)C1 [Linsitinib (OSI-906)],0.12 °C
4,CN1CCC(COc2cnc(-c3cccc(Cn4nc(-c5cccc(C#N)c5)ccc4=O)c3)nc2)CC1,-0.02 °C
5,CC(C)(C)c1nc(-c2ccc(NC(=O)Nc3cccc(C(F)(F)F)c3)c3ccccc23)c2c(N)nccn12 [kira6],8.45 °C
6,Oc1c(F)cc(-c2cnccc2-c2ccc(N3CCOCC3)cc2)cc1F,0.1 °C
7,CC(C)[C@H](CO)Nc1nc(Nc2cccc(Cl)c2)c2ncn(C(C)C)c2n1 [Purvalanol A],3.08 °C
8,CNC(=O)c1cc(Oc2ccc(NC(=O)Nc3ccc(Cl)c(C(F)(F)F)c3)cc2)ccn1 [Sorafenib],1.48 °C
9,O=c1cc(-c2cccc3c2Sc2ccccc2S3)oc(N2CCOCC2)c1,-0.52 °C
10,N#Cc1c(Oc2ccc(F)c(NC(=O)Cc3cccc(C(F)(F)F)c3)c2)ccc2nc(NC(=O)C3CC3)sc12,0.52 °C
11,CC[C@@](C)(Nc1ccnc(-c2c[nH]c3ncccc23)n1)C(=O)NCC(F)(F)F [Decernotinib (VX-509)],0.62 °C
12,CCNC(=O)Nc1ccc(-c2nc3c(c(N4CCOC[C@@H]4C)n2)CCN(C2COC2)C3)cc1,0.16 °C
13,COc1cc(OC)cc(N(CCNC(C)C)c2ccc3ncc(-c4cnn(C)c4)nc3c2)c1,0.07 °C
14,C[C@@]1(C(=O)Nc2ccc(F)nc2)CCCN1c1nc(Nc2cc(C3CC3)n[nH]2)c2cccn2n1,-0.49 °C
15,O=C1CCc2c(Oc3ccc4c(c3)[C@@H]3[C@H](O4)[C@H]3c3nc4cc(C(F)(F)F)ccc4[nH]3)ccnc2N1 [Lifirafenib (BGB-283)],1.66 °C
16,O=C1Nc2ccc(CN3C(=O)CSC3=O)cc2/C1=C/c1cc(CN2CCOCC2)c[nH]1,0.83 °C
17,CN(c1ccccc1CNc1nc(Nc2ccc3c(c2)CC(=O)N3)ncc1C(F)(F)F)S(C)(=O)=O,3.07 °C
18,Cc1nc(N)sc1-c1ccnc(Nc2ccc(N3CCOCC3)cc2)n1,-0.01 °C

# Tested on: LOC_OS01G70970-cb002
# Experiment: as above
# Settings: 12.5 µM; protein concentration 2 µM
# Outline: as §1
row,SMILES,thermal shift delta Tm
1,Cc1cnc(Nc2ccc(OCCN3CCCC3)cc2)nc1Nc1cccc(S(=O)(=O)NC(C)(C)C)c1,2.94 °C
2,CN1CCN(CCOc2cc(OC3CCOCC3)c3c(Nc4c(Cl)ccc5c4OCO5)ncnc3c2)CC1 [Saracatinib (AZD0530)],0.9 °C
3,Cn1cc(-c2ccc(F)c(C(F)(F)F)c2)nc1C1CCN(c2ncnc3[nH]ncc23)CC1,0.57 °C
4,O=C(O)c1ccc2c(c1)nc(Nc1cccc(Cl)c1)c1ccncc12 [Silmitasertib (CX-4945)],0.36 °C
5,Cn1c(=O)c(F)c(Nc2ccc(I)cc2F)c2c(=O)n(C[C@@H](O)CO)cnc21,0.22 °C
6,O=C(NC[C@H](O)CO)c1ccncc1Nc1ccc(I)cc1F,0.16 °C
7,COc1c(C)c(C(=O)c2ccc(N)c(C(=O)O)c2)n2ccccc12,0.36 °C
8,COc1cc(N2CCC(N)CC2)ccc1Nc1ncc(Cl)c(-c2c[nH]c3ccccc23)n1,6.87 °C
9,C=CC(=O)Nc1ccc2ncnc(Nc3ccc(OCc4cccc(F)c4)c(Cl)c3)c2c1,3.43 °C
10,CCS(=O)(=O)N1CCN(c2ccc(Nc3ncc(C(N)=O)c(NC4CC4)n3)cc2)CC1,7.22 °C
11,O=C1c2ccc(Nc3ccc(F)cc3F)cc2CCc2ccc(OC[C@H](O)CO)cc21 [Skepinone-L],0.42 °C
12,CCN1C(=O)CNc2ncc(-c3ccc(-c4nc[nH]n4)nc3C)nc21,0.01 °C
13,Cc1ccc(CNc2ncnc3ccc(-c4ccc(CO)o4)cc23)o1,0.37 °C
14,CCc1cncnc1N1CCN(Cc2nc3ccc(C(F)(F)F)cc3[nH]2)CC1,0.14 °C
15,Cc1cc(CN2CCN(c3c(Br)cnc4nc(-c5ccc(N6CCN(C)CC6)cc5)[nH]c34)CC2)no1,1.3 °C
16,Cc1nc(-c2cn3c(n2)-c2ccc(-c4cnn(C(C)(C)C(N)=O)c4)cc2OCC3)n(C(C)C)n1 [Taselisib (GDC 0032)],0.23 °C
17,Cc1ccc(NC(=O)c2ccc(CN3CCN(C)CC3)cc2)cc1Nc1nccc(-c2cccnc2)n1 [Imatinib Mesylate (STI571)],-0.12 °C
18,O=c1cc(N2CCOCC2)oc2c(-c3ccccc3)cccc12,0.36 °C
19,Nc1ncccc1-c1nc2ccc(-c3ccccc3)nc2n1-c1ccc(C2(N)CCC2)cc1 [Miransertib (ARQ 092) HCl],0.38 °C

row,SMILES,thermal shift delta Tm
1,CNS(=O)(=O)C[C@H]1CC[C@H](N(C)c2[nH]cnc3nccc2-3)CC1 [Oclacitinib],1.16 °C
2,N#Cc1ccc2[nH]c(O)c(-c3ccc(CN4CCOCC4)cn3)c2c1,0.56 °C
3,C[C@]1(O)C[C@@H](c2nc(-c3ccc4ccc(-c5ccccc5)nc4c3)c3c(N)nccn32)C1 [Linsitinib (OSI-906)],0.38 °C
4,CN1CCC(COc2cnc(-c3cccc(Cn4nc(-c5cccc(C#N)c5)ccc4=O)c3)nc2)CC1,0.15 °C
5,CC(C)(C)c1nc(-c2ccc(NC(=O)Nc3cccc(C(F)(F)F)c3)c3ccccc23)c2c(N)nccn12 [kira6],0.75 °C
6,Oc1c(F)cc(-c2cnccc2-c2ccc(N3CCOCC3)cc2)cc1F,0.21 °C
7,CC(C)[C@H](CO)Nc1nc(Nc2cccc(Cl)c2)c2ncn(C(C)C)c2n1 [Purvalanol A],3.68 °C
8,CNC(=O)c1cc(Oc2ccc(NC(=O)Nc3ccc(Cl)c(C(F)(F)F)c3)cc2)ccn1 [Sorafenib],1.77 °C
9,O=c1cc(-c2cccc3c2Sc2ccccc2S3)oc(N2CCOCC2)c1,-0.34 °C
10,N#Cc1c(Oc2ccc(F)c(NC(=O)Cc3cccc(C(F)(F)F)c3)c2)ccc2nc(NC(=O)C3CC3)sc12,0.34 °C
11,CC[C@@](C)(Nc1ccnc(-c2c[nH]c3ncccc23)n1)C(=O)NCC(F)(F)F [Decernotinib (VX-509)],0.36 °C
12,CCNC(=O)Nc1ccc(-c2nc3c(c(N4CCOC[C@@H]4C)n2)CCN(C2COC2)C3)cc1,0.23 °C
13,COc1cc(OC)cc(N(CCNC(C)C)c2ccc3ncc(-c4cnn(C)c4)nc3c2)c1,0.6 °C
14,C[C@@]1(C(=O)Nc2ccc(F)nc2)CCCN1c1nc(Nc2cc(C3CC3)n[nH]2)c2cccn2n1,1.02 °C
15,O=C1CCc2c(Oc3ccc4c(c3)[C@@H]3[C@H](O4)[C@H]3c3nc4cc(C(F)(F)F)ccc4[nH]3)ccnc2N1 [Lifirafenib (BGB-283)],0.46 °C
16,O=C1Nc2ccc(CN3C(=O)CSC3=O)cc2/C1=C/c1cc(CN2CCOCC2)c[nH]1,0.36 °C
17,CN(c1ccccc1CNc1nc(Nc2ccc3c(c2)CC(=O)N3)ncc1C(F)(F)F)S(C)(=O)=O,9.4 °C
18,Cc1nc(N)sc1-c1ccnc(Nc2ccc(N3CCOCC3)cc2)n1,1.58 °C
